According to PubChem BioAssay:
Inconclusive results are not listed. Activity calls are given as the source filed them.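 The calls were made as follows, unless noted: active = normalized viability below 100% at a tested concentration; inactive = the rest.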

Legend:
[1] = viability loss in pontine glioma line – cell-based, SU-DIPG-XVII, MIPE5.0, CellTiter-Glo, qHTS, dose response (AID 1347060; cut-off not given, nearly all actives have AC50 up to about 26 µM;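 as to AC50: cells exposed to compound for 48 hours before viability readout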); details: CellTiter-Glo ATP luminescence
[2] = viability loss in pontine glioma line – cell-based, SU-DIPG-XIII, MIPE4.0, CellTiter-Glo, qHTS, dose response (AID 1347061; cut-off not given, nearly all actives have AC50 up to about 37 µM;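 also: cells exposed to compound for 48 hours before readout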); details: CellTiter-Glo ATP luminescence
[3] = viability loss in pontine glioma line – cell-based, JHH-DIPG-1, MIPE4.0, CellTiter-Glo, qHTS, dose response (AID 1347062; cut-off not given, nearly all actives have AC50 up to about 27 µM;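 as to AC50: cells exposed to compound for two days before readout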); details: JHH-DIPG-1 viability, CellTiter-Glo ATP luminescence
[4] = viability loss in pontine glioma line – cell-based, SU-DIPG-IV, MIPE4.0, CellTiter-Glo, qHTS, dose response (AID 1347063; cut-off not given, nearly all actives have AC50 up to about 30 µM;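 also: compound exposure lasted 48 hours before the viability readout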); details: CellTiter-Glo ATP luminescence
[5] = viability loss in pontine glioma line – cell-based, SU-DIPG-XIII, MIPE5.0, CellTiter-Glo, qHTS, dose response (AID 1347064; cut-off not given, nearly all actives have AC50 up to about 23 µM;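 as to AC50: cells exposed to compound for 48 hours before the viability read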); details: CellTiter-Glo ATP luminescence
[6] = viability loss in pontine glioma line – cell-based, SU-DIPG-XXV, MIPE5.0, CellTiter-Glo, qHTS, dose response (AID 1347065; cut-off not given, nearly all actives have AC50 up to about 26 µM;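 also: cells exposed to compound for 48 hours before ATP readout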); details: CellTiter-Glo ATP luminescence
[7] = growth inhibition of DIPG cells – cell-based, MIPE4.0 library, CellTiter-Glo luminescence, qHTS (AID 1347066; cut-off not given, nearly all actives have AC50 up to about 30 µM;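 also: cells exposed to compound for 48 hours before readout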); details: SU-DIPG-VI viability, CellTiter-Glo ATP luminescence
[8] = JHH-DIPG-1 glioma cell viability, MIPE5.0 library, CellTiter-Glo luminescence, qHTS (AID 1347067; cut-off not given, nearly all actives have AC50 up to about 26 µM;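 also: cells exposed to compound for 48 hours before readout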); details: JHH-DIPG-1 glioma viability, CellTiter-Glo ATP luminescence
[9] = growth inhibition of DIPG cells – cell-based, MIPE5.0 library, qHTS (AID 1347068; cut-off not given, nearly all actives have IC50 up to about 30 µM;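 as to IC50: cells exposed to compound for 48 hours before viability readout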); details: SU-DIPG-XXV viability
[10] = viability loss with induced miR-34 in A549 – imaging, A549 dox-inducible miR-34, nuclei and caspase counts, primary screen (AID 1347080;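 active = compounds whose cell count with miR-34 switched on is under 0.7 times the count with it off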); details: A549 miR-34 inducible, Hoechst nuclei count, 48 h
[11] = MELAS cybrid and Rieske KO viability enhancers – cell-based, MELAS cybrids, Rieske KO mouse fibroblasts, CellTiter-Glo, primary screen (AID 1508586;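 active = mean z-score across replicates of 1.96 or higher in either the MELAS or the Rieske mutant cell line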;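 also: z relative to plate mean and SD of compound and empty wells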); details: low glucose
[12] = compounds altering HSF1 focus formation in cells – imaging, Selleck Cancer Library (AID 1347162; in the data active = plate-normalised HSF1 focus index below about 0.46); details: human cells, HSF1 nuclear foci imaging, at 10 µM; SSMD: measured here: HSF1 foci SSMD mean; cell count: measured here: cell number; plate-normalised HSF1 focus index: stronger effect = lower value
[13] = drug combination growth inhibition, ovarian cancer – cell-based, oncology-focused library, rucaparib conditional, profiling panel (AID 1508598); details: patient-derived ovarian cancer cells, CellTiter-Glo viability, 144 h, stronger effect = lower value
[14] = stronger effect = lower value, cell number ratio, induced over uninduced
[15] = measured here: relative caspase fold change +Dox/-Dox
[16] = measured here: total cells with miR-34 induction, stronger effect = lower value
[17] = measured here: total cells without miR-34 induction
[18] = MELAS cybrid survival, CellTiter-Glo 48 h, stronger effect = higher value
[19] = Rieske KO mouse fibroblast survival, CellTiter-Glo 72 h
[20] = at 0.000305 µM, OCI-C5x cells, with rucaparib 10 µM, 100% = cells with rucaparib alone
[21] = at 0.000305 µM, OCI-C5x cells, without rucaparib
[22] = at 0.000305 µM, OCI-P5x cells, with rucaparib 20 µM, 100% = cells with rucaparib alone
[23] = at 0.000305 µM, OCI-P5x cells, without rucaparib
[24] = at 0.00122 µM, OCI-C5x cells, with rucaparib 10 µM, 100% = cells with rucaparib alone
[25] = at 0.00122 µM, OCI-C5x cells, without rucaparib
[26] = at 0.00122 µM, OCI-P5x cells, with rucaparib 20 µM, 100% = cells with rucaparib alone
[27] = at 0.00122 µM, OCI-P5x cells, without rucaparib
[28] = at 0.00488 µM, OCI-C5x cells, with rucaparib 10 µM, 100% = cells with rucaparib alone
[29] = at 0.00488 µM, OCI-C5x cells, without rucaparib
[30] = at 0.00488 µM, OCI-P5x cells, with rucaparib 20 µM, 100% = cells with rucaparib alone
[31] = at 0.00488 µM, OCI-P5x cells, without rucaparib
[32] = at 0.0195 µM, OCI-C5x cells, with rucaparib 10 µM, 100% = cells with rucaparib alone
[33] = at 0.0195 µM, OCI-C5x cells, without rucaparib
[34] = at 0.0195 µM, OCI-P5x cells, with rucaparib 20 µM, 100% = cells with rucaparib alone
[35] = at 0.0195 µM, OCI-P5x cells, without rucaparib
[36] = at 0.0781 µM, OCI-C5x cells, with rucaparib 10 µM, 100% = cells with rucaparib alone
[37] = at 0.0781 µM, OCI-C5x cells, without rucaparib
[38] = at 0.0781 µM, OCI-P5x cells, with rucaparib 20 µM, 100% = cells with rucaparib alone
[39] = at 0.0781 µM, OCI-P5x cells, without rucaparib
[40] = at 0.313 µM, OCI-C5x cells, with rucaparib 10 µM, 100% = cells with rucaparib alone
[41] = at 0.313 µM, OCI-C5x cells, without rucaparib
[42] = at 0.313 µM, OCI-P5x cells, with rucaparib 20 µM, 100% = cells with rucaparib alone
[43] = at 0.313 µM, OCI-P5x cells, without rucaparib
[44] = at 1.25 µM, OCI-C5x cells, with rucaparib 10 µM, 100% = cells with rucaparib alone
[45] = at 1.25 µM, OCI-C5x cells, without rucaparib
[46] = at 1.25 µM, OCI-P5x cells, with rucaparib 20 µM, 100% = cells with rucaparib alone
[47] = at 1.25 µM, OCI-P5x cells, without rucaparib
[48] = at 5 µM, OCI-C5x cells, with rucaparib 10 µM, 100% = cells with rucaparib alone
[49] = at 5 µM, OCI-C5x cells, without rucaparib
[50] = at 5 µM, OCI-P5x cells, with rucaparib 20 µM, 100% = cells with rucaparib alone
[51] = at 5 µM, OCI-P5x cells, without rucaparib

CCN(CC)Cc1ccc2cc(COC(=O)Nc3ccc(C(=O)NO)cc3)ccc2c1
inactive: fold change [10, 14] 1.01 | z-score [11, 18] 1.32
active: AC50 [1] 5.25 µM | AC50 [2] 11.8 µM | AC50 [3] 2.64 µM | AC50 [4] 5.26 µM | AC50 [5] 2.63 µM | AC50 [6] 1.66 µM | AC50 [7] 1.66 µM | AC50 [8] 1.48 µM | IC50 [9] 18.6 µM
0.529: fold change [10, 15]
1260: cell count [10, 16]
-3.38: z-score [11, 19]
1250: cell count [10, 17]

Cn1c(=O)c(F)c(Nc2ccc(I)cc2F)c2c(=O)n(C[C@@H](O)CO)cnc21
inactive: outcome [7] | plate-normalised HSF1 focus index [12] 1.1 | viability [13, 20] 107% | viability [13, 21] 128% | viability [13, 23] 106% | viability [13, 24] 102% | viability [13, 25] 116% | viability [13, 28] 104% | viability [13, 29] 118% | viability [13, 32] 102% | viability [13, 33] 111% | viability [13, 37] 103%
7260: cell count [12]
active: AC50 [1] 0.0661 µM | AC50 [2] 0.264 µM | AC50 [3] 0.235 µM | AC50 [4] 3.32 µM | AC50 [5] 0.132 µM | AC50 [6] 0.295 µM | AC50 [8] 0.0661 µM | IC50 [9] 1.86 µM | viability [13, 22] 96.8% | viability [13, 26] 81.5% | viability [13, 27] 78.8% | viability [13, 30] 69% | viability [13, 31] 76.3% | viability [13, 34] 59.1% | viability [13, 35] 66.1% | viability [13, 36] 88.1% | viability [13, 38] 54.4% | viability [13, 39] 64.1% | viability [13, 40] 86.7% | viability [13, 41] 88.4% | viability [13, 42] 43.7% | viability [13, 43] 47.9% | viability [13, 44] 58.9% | viability [13, 45] 92.3% | viability [13, 46] 34.4% | viability [13, 47] 38.4% | viability [13, 48] 49.3% | viability [13, 49] 61.2% | viability [13, 50] 2.17% | viability [13, 51] 26.7%
1.8: SSMD [12]

COc1cc2c(cc1OC)C1CC(=O)C(CC(C)C)CN1CC2 (stereo unspecified)
inactive: outcome [1] | outcome [2] | outcome [3] | outcome [4] | outcome [5] | outcome [6] | outcome [7] | outcome [8] | outcome [9] | fold change [10, 14] 0.996
9800: cell count [10, 17]
9770: cell count [10, 16]
0.689: fold change [10, 15]

COc1ccc(-c2ccc3ncc4c(c3c2)n(-c2ccc(N3CCNCC3)c(C(F)(F)F)c2)c(=O)n4C)cn1
603: cell count [10, 16]
648: cell count [10, 17]
1.48: fold change [10, 15]
active: AC50 [1] 0.105 µM | AC50 [2] 0.0469 µM | AC50 [3] 0.0662 µM | AC50 [4] 0.0187 µM | AC50 [5] 0.118 µM | AC50 [6] 0.0525 µM | AC50 [7] 0.187 µM | AC50 [8] 0.235 µM | IC50 [9] 0.59 µM
-3.7: z-score [11, 19]
inactive: fold change [10, 14] 0.93 | z-score [11, 18] 0.639

Clc1ccc(C(c2ccc(Cl)cc2)n2cc[n+](CC(OCc3ccc(Cl)cc3Cl)c3ccc(Cl)cc3Cl)c2)cc1 (stereo unspecified)
active: AC50 [1] 2.95 µM | AC50 [2] 23.5 µM | AC50 [3] 16.6 µM | AC50 [4] 9.35 µM | AC50 [5] 2.63 µM | AC50 [6] 2.35 µM | AC50 [7] 13.2 µM | AC50 [8] 2.63 µM | IC50 [9] 3.72 µM

C=CC(=O)Nc1cccc(Oc2nc(Nc3ccc(N4CCN(C)CC4)cc3OC)ncc2Cl)c1
4420: cell count [10, 16]
5250: cell count [10, 17]
0.924: fold change [10, 15]
0.584: z-score [11, 19]
inactive: outcome [2] | fold change [10, 14] 0.841 | plate-normalised HSF1 focus index [12] 0.843 | z-score [11, 18] -0.337 | viability [13, 20] 115% | viability [13, 21] 104% | viability [13, 22] 114% | viability [13, 23] 112% | viability [13, 24] 117% | viability [13, 25] 120% | viability [13, 26] 108% | viability [13, 27] 114% | viability [13, 28] 107% | viability [13, 29] 118% | viability [13, 30] 119% | viability [13, 31] 118% | viability [13, 32] 115% | viability [13, 33] 112% | viability [13, 34] 108% | viability [13, 35] 118% | viability [13, 36] 119% | viability [13, 37] 116% | viability [13, 38] 115% | viability [13, 39] 115% | viability [13, 40] 115% | viability [13, 41] 120% | viability [13, 42] 119% | viability [13, 43] 118% | viability [13, 44] 106% | viability [13, 46] 108% | viability [13, 49] 115% | viability [13, 50] 104%
-3.65: SSMD [12]
5190: cell count [12]
active: AC50 [1] 3.32 µM | AC50 [3] 20.9 µM | AC50 [4] 14.8 µM | AC50 [5] 6.61 µM | AC50 [6] 4.17 µM | AC50 [7] 16.6 µM | AC50 [8] 8.33 µM | IC50 [9] 2.63 µM | viability [13, 45] 45.1% | viability [13, 47] 94.6% | viability [13, 48] 91.6% | viability [13, 51] 67.9%

COc1cc2c(Oc3ccc(NC(=O)C4(C(=O)Nc5ccc(F)cc5)CC4)cc3F)ccnc2cc1OCCCN1CCOCC1
0.0525: z-score [11, 19]
active: AC50 [1] 2.63 µM | AC50 [2] 8.33 µM | AC50 [3] 18.7 µM | AC50 [4] 6.62 µM | AC50 [5] 3.72 µM | AC50 [6] 1.32 µM | AC50 [7] 11.8 µM | AC50 [8] 5.9 µM | IC50 [9] 3.72 µM | z-score [11, 18] 2.58
1060: cell count [10, 16]
992: cell count [10, 17]
inactive: fold change [10, 14] 1.06
0.77: fold change [10, 15]

c1ccc(CNc2nc(NCc3ccccc3)c3ccccc3n2)cc1
4310: cell count [10, 17]
0.477: fold change [10, 15]
inactive: fold change [10, 14] 0.814 | z-score [11, 18] -0.415
active: AC50 [1] 14.8 µM | AC50 [2] 7.43 µM | AC50 [3] 23.5 µM | AC50 [4] 20.9 µM | AC50 [5] 16.6 µM | AC50 [6] 9.34 µM | AC50 [7] 23.5 µM | AC50 [8] 10.5 µM | IC50 [9] 29.5 µM
-0.855: z-score [11, 19]
3510: cell count [10, 16]
